Most compounds without a hit are left out; they make up all but 3.9% or so of the library.
ATXN viability – Viability Counterscreen for Primary qHTS for Inhibitors of ATXN expression; Potency, µM (highest dose often 56.7 µM), hits mostly cytotoxic; S2 cells (HEK-293 line with an ATXN2-luciferase reporter) viability, CellTiter-Fluor protease fluorescence, 24 h; 0.49% of 400,000 active; further: nearly all actives have a fitted effect of over 40% in size
TGFb inhibitor – qHTS for Inhibitors of TGF-b | HepG2 CAGA-GFP TGF-b/SMAD3 reporter, GFP fluorescence, 18 h; TGF-beta stimulated, 500 pg/mL final | Potency, µM (titrated, usually from 46.1 µM), without a hit: at the highest dose activity, negative = inhibition, usual class: inhibitors | 1.2% of 410,000 active; further: on the % scale 0 is the no-effect control and ±100 the full control effect; nearly all actives have a fitted effect of over 65% in size
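Read-out: total well GFP (ex488/em500-530) summed from mean per-cell fluorescence. Cells: HEPG2 CAGA-GFP, 1% FBS DMEM, 18 h at 37 degrees C with 500 pg/mL final TGF-beta. Unstimulated wells served as the full-inhibition control; stimulated DMSO wells = 0%.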
ATXN2 expr inh – Primary qHTS for Inhibitors of ATXN expression. HEK-293 ATXN2-luciferase reporter, luminescence, 24 h. Potency, µM (titrated, usually from 57 µM), for the others: top-dose activity change, negative = inhibition, usual class: inhibitors. 0.72% of 360,000 active; further: on the % scale 0 is the no-effect control and ±100 the full control effect; nearly all actives have a fitted effect of over 55% in size
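ATXN2-luciferase reporter cells (luciferase flanked by upstream and downstream ATXN2 gene portions) were treated 24 h at 37 °C with compounds at up to 57 uM. SteadyGlo luminescence gave expression; GF-AFC fluorescence gave viability.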
HepG2 tox-1 – qHTS for Inhibitors of TGF-b: Cytotox Counterscreen; HepG2 CAGA-GFP viability, ATP luminescence, 18 h; Potency, µM (series often up to 46.1 µM), for the others: at the top dose activity change, negative = cytotoxicity, hits mostly cytotoxic; 0.76% of 410,000 active; AID 588856, 2011
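HepG2 CAGA-GFP cells (1000/well, DMEM with 1% FBS) received compound, then TGF-beta at 500 pg/mL final, and were incubated 18 hours at 37 degrees C. Viability was read by CellTiter-Glo luminescence. Media-only wells were set as complete cell-killing and DMSO as no toxicity.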
HT1080-NT tox – qHTS for induction of synthetic lethality in tumor cells producing 2HG: qHTS for the HT-1080-NT fibrosarcoma cell line; HT-1080-NT fibrosarcoma viability, CellTiter-Glo ATP luminescence, 48 h; Potency, µM (highest dose often 46.1 µM), without a hit: top-dose activity, negative = less viability, usual class: cytotoxic; 1.6% of 360,000 active;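 further: NT is the 2HG producing partner of a matched IDH1 knockdown line; 0% = DMSO-treated cells and -100% = media-only wells without cells; nearly all actives have a fitted effect of over 55% in size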
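Viability by CellTiter-Glo luminescence after 48 h compound exposure at 37C of HT-1080-NT cells (750/well, RPMI, 5% FBS). % activity scaled between DMSO wells and medium-only wells, then curve-fitted and categorized by curve class.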
HT1080 IDH1KD tx – qHTS for induction of synthetic lethality in tumor cells producing 2HG: qHTS for the HT-1080-IDH1KD cell line | AID 686971, 2013 | Potency, µM (titrated, usually from 46.1 µM), for the others: at the top dose activity, negative = toxicity, usual class: cytotoxic | 2% of 360,000 active | HT-1080 IDH1 knockdown viability, ATP luminescence, 48 h;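 further: 0% = DMSO wells and -100% = cell-free medium wells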
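CellTiter-Glo luminescence after 48 h compound exposure at 37 degrees C of IDH1-knockdown HT-1080 cells in 5% FBS RPMI. %Activity scaled between DMSO wells and cell-free media wells, with curves fitted and assigned curve classes.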
TGFb confirm – qHTS for Inhibitors of TGF-b: Confirmation of Cherry Picks | 63% of 1,600 active | Potency, µM (highest dose often 46.1 µM), inactives show at the top dose activity, negative = inhibition, usual class: inhibitors | shares compounds with TGFb inhibitor | HepG2 CAGA-GFP TGF-b reporter, GFP fluorescence, 18 h; cells stimulated with TGF-beta, 500 pg/mL; further: on the % scale 0 is the no-effect control and ±100 the full control effect; nearly all actives have a fitted effect of over 65% in size
HepG2 tox-2 – qHTS for Inhibitors of TGF-b: Cytotox Counterscreen for Cherry Picks; shares compounds with TGFb inhibitor; HepG2 CAGA-GFP viability, ATP luminescence, 18 h; cells stimulated with TGF-beta, 500 pg/mL; Potency, µM (doses to about 46.1 µM), without a hit: top-dose activity, negative = cytotoxicity, most hits filed as inhibitors; 27% of 1,600 active; further: on the % scale 0 is the no-effect control and ±100 the full control effect; nearly all actives have a fitted effect of over 70% in size
CCL64 TGFb inh – qHTS for Inhibitors of TGF-b: CCL64 Cells Orthogonal Assay for Cherry Picks; shares compounds with TGFb inhibitor; CCL64 CAGA-GFP reporter, TGF-b stimulated, GFP fluorescence, 18 h; Potency, µM (doses to about 46.1 µM), for inactives: top-dose activity, negative = inhibition, usual class: inhibitors; 41% of 1,600 active; AID 720536, 2013; further: nearly all actives have a fitted effect of over 65% in size
TGFb COP inh – qHTS for Inhibitors of TGF-b: Hit Validation in HepG2 Cells using COP promoter; Potency, µM (doses to about 46.1 µM), for inactives: top-dose activity, negative = inhibition, actives largely listed as inhibitors; 3% of 1,600 active; HepG2 COP-GFP TGF-b reporter, GFP fluorescence, 18 h; cells stimulated by added recombinant TGF-beta; shares compounds with TGFb inhibitor; AID 720537, 2013; further: nearly all actives have a fitted effect of over 70% in size
Active calls of the source: *; i = inactive; ? = inconclusive; / = not tested or not shown. The call rests on the fitted dose curve; in most records, active means well fitted curve in the direction sought with a large enough effect; inconclusive means small, poorly fitted or top-dose-only effect, or another doubt; inactive means no such curve, though single readings can be large; an effect the other way counts as inactive or inconclusive. Potency means the concentration at half of the fitted maximal effect.

SMILES	ATXN viability	TGFb inhibitor	ATXN2 expr inh	HepG2 tox-1	HT1080-NT tox	HT1080 IDH1KD tx	TGFb confirm	HepG2 tox-2	CCL64 TGFb inh	TGFb COP inh
O=S(=O)(NCC(c1ccco1)S(=O)(=O)c1ccccc1)c1cc(F)ccc1F (stereo unspecified)	/	?	/	-4.9%	/	/	/	/	/	/
OCc1ccc(-c2nn(Cc3ccccc3)c3ccccc23)o1	?	2.82µM*	?	-49.8%	-24.2%	-20.8%	1.03µM*	0.651µM*	?	4.9%
Cc1ccc(C)c(S(=O)(=O)Nc2ccccc2C(=O)Nc2cc(C)on2)c1	i	7.94µM*	?	-36.1%	?	?	?	?	?	22.3%
CCN1CCN(c2cc(C)c3cc(NC(=O)/C=C/c4ccc(OCCC(C)C)cc4)ccc3n2)CC1	/	32.7%	/	-4.7%	/	/	/	/	/	/
Oc1cc(-c2nc(-c3ccccc3)[nH]c2-c2ccncc2)ccc1Cl	/	/	-8.7%	/	/	/	/	/	/	/
COc1cccc2c1C(=O)c1c(O)c3c(c(O)c1C2=O)C[C@](O)(C(C)=O)C[C@H]3O[C@@H]1C[C@@H](N)[C@@H](O)[C@@H](C)O1	?	1µM*	?	-86.0%	0.651µM*	0.411µM*	1.03µM*	0.517µM*	4.11µM*	?
Cc1ccccc1NCc1ccc(O)c2ncccc12	i	10µM*	?	-40.9%	3.16µM*	0.708µM*	?	?	5.8µM*	25.7%
CC(=O)Nc1ccc(C(=O)N2CCCC(n3cc(C(=O)NCC(C)C)nn3)C2)cc1 (stereo unspecified)	i	/	/	/	/	/	/	/	/	/
Cc1cc(S(=O)(=O)N2CCN(CC(=O)NCCc3cccs3)CC2)ccc1Br	i	11.2µM*	-15.0%	-7.9%	-3.4%	-11.1%	?	-10.0%	-9.9%	25.4%
Cn1c2ccccc2c2cc(/C=N/NC(=O)c3ccc(N)cc3)ccc21	i	-14.4%	-38.9%	0.5%	?	?	/	/	/	/
NC(=S)NN=Cc1c[nH]c2nccnc12	?	12.6µM*	/	-25.5%	-21.5%	?	?	?	26.6%	38.0%
